Experimental findings from PubChem BioAssay (NCATS) are described below.

Molecules are shown by their SMILES. Potency and affinity values are given separately. Unmarked numbers belong to inactive results. No rule for the calls is given here.
Also: 0% is about no effect.

The conditions of the experiment: Ebola virus entry assay, green fluorescence channel.
`COP(=S)(OC)SCN1C(=O)c2ccccc2C1=O`: the efficacy is -28.1%.

As to `CC(C)=CCC/C(C)=C/CO`, the efficacy is -28.2%.

Take `O=C(O)c1cc(-c2ccccc2)nc2ccccc12`: the efficacy is -14.9%.

With `Clc1cccc(SC2CCNCC2)n1`, the efficacy is -16%.

On to `NC(=O)NS(=O)(=O)c1ccc(Cl)cc1`, for which the efficacy was -22.2%.

As for `Cc1cc(NS(=O)(=O)c2ccc(N)cc2)nc(C)n1`, the efficacy is -28.1%.

In the case of `COc1ccc2c(c1)CCCC2=O`, the efficacy is 8.41%.

Take `CCCC(O)C(CC)CO` (centres undefined): the efficacy is 14.1%.

In the case of `Cc1ncc([N+](=O)[O-])n1CC(O)CCl` (centres undefined), the efficacy was -16.3%.

Turning to `CC1(C)O[C@@H]2C[C@H]3[C@@H]4CCC5=CC(=O)C=C[C@]5(C)[C@@]4(F)[C@@H](O)C[C@]3(C)[C@]2(C(=O)CO)O1`, the efficacy is 24.4%.

Take `CC(C)(C)NC[C@H](O)COc1nsnc1N1CCOCC1`: the efficacy was 15.5%.

Consider `CCCCCN(CCCOC)C(=O)C(CCC(=O)O)NC(=O)c1ccc(Cl)c(Cl)c1` (centres undefined), for which the efficacy is -27.8%.

In the case of `Oc1ccccc1C=NCc1ccccc1`, the efficacy is -16.4%.

`OC[C@H]1O[C@@H](Oc2ccc(O)cc2)[C@H](O)[C@@H](O)[C@@H]1O`: the efficacy is -11.6%.

For the compound `CCCCC(CC)CNC(=O)CC(C)OC(=O)CCC(=O)O` (centres undefined), the efficacy was 12.2%.

In the case of `COP(=O)(OC)OC(c1ccc(Cl)cc1)P(=O)(OC)OC` (centres undefined), the efficacy is -15.4%.

On to `CCCCC/C=C\C/C=C\C/C=C\C/C=C\CCCC(=O)NCC(=O)O`, for which the efficacy is -13.8%.

In the case of `NCC(=O)CCC(=O)O`, the efficacy was -14.6%.

Regarding `Cc1c(NC(C)C)c(=O)n(-c2ccccc2)n1C`, the efficacy is -14.1%.

In the case of `CCCCC(=O)OCC(=O)[C@H]1[C@H](C)C[C@H]2[C@@H]3C[C@H](F)C4=CC(=O)C=C[C@]4(C)[C@@]3(F)[C@@H](O)C[C@@]21C`, the efficacy was 21.9%.

For the compound `CCCCOCCOC(=O)c1cccnc1`, the efficacy was -26.3%.

As for `C[N+](C)(CCOc1ccccc1)Cc1cccs1`, the efficacy is -18.5%.

As to `CC1CCc2c(N3CCC(O)CC3)c(F)cc3c(=O)c(C(=O)O)cn1c23` (centres undefined), the efficacy is -9.77%.

On to `COc1ccc(-c2cc(=O)c3c(O)cc(O[C@@H]4O[C@H](CO[C@@H]5O[C@@H](C)[C@H](O)[C@@H](O)[C@H]5O)[C@@H](O)[C@H](O)[C@H]4O)cc3o2)cc1O`, for which the efficacy is -6.57%.

In the case of `CC(C(=O)O)c1cccc(Oc2ccccc2)c1` (centres undefined), the efficacy is 18.1%.

As to `Cn1c([N+](=O)[O-])cnc1COC(N)=O`, the efficacy is 19.4%.

Take `CC(C)NNC(=O)c1ccncc1`: the efficacy is -20.5%.

Consider `Cc1cc(C)nc(NS(=O)(=O)c2ccc(N)cc2)n1`, for which the efficacy is -8.79%.

For `Cc1cc(C)c(NC(=O)CN(CC(=O)O)CC(=O)O)c(C)c1Br`, the efficacy was 7.04%.

`CN1C(=O)NC(=O)C(C)(C2=CCCCC2)C1=O` (centres undefined): the efficacy was 10.3%.

For `COc1ccc(C2CNC(=O)C2)cc1OC1CCCC1` (centres undefined), the efficacy was -23.7%.

Regarding `CCCCCCCCCCCCCCCC(=O)OC(C)C`, the efficacy is 10.3%.

Consider `CCn1nc(C(=O)O)c(=O)c2cc3c(cc21)OCO3`, for which the efficacy is 37.2%.

Consider `Cc1ccc(C(C)C)cc2c(C)ccc1-2`, for which the efficacy is 14%.

For `CC(C)(C)c1cc(C=O)cc(C(C)(C)C)c1O`, the efficacy is 23.6%.

With `O=c1c(C2CC(c3ccc(-c4ccc(Br)cc4)cc3)Cc3ccccc32)c(O)sc2ccccc12` (centres undefined), the efficacy was 37.1%.

`CNC(C)(C)Cc1ccccc1`: the efficacy is -14.9%.

Consider `Cc1ncc(CO)c(CN)c1O`, for which the efficacy is -11.8%.

As to `CC(C)[N+](C)(C)CC(O)COc1cccc2ccccc12` (centres undefined), the efficacy was -28.5%.
